These results are taken from PubChem BioAssay (NCI).

The structures appear in SMILES notation. This is part of a sample that, as a whole, favours compounds with a hit. Of some 83,000 tested, about 20% had one in any assay.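 Cells were grown in 96-well plates and exposed to the test compound at a single concentration for 48 hours; results are reported as percent growth, with values below 10 considered active.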 Unmarked numbers belong to inactive results. Calls of active or inactive are those of the source.

Among the test systems are DU-145 prostate; K-562 leukemia; MALME-3M melanoma; MDA-MB-231 breast; RXF 393 renal; SF-268 CNS; SF-295 CNS; SF-539 CNS; UACC-257 melanoma; M14 melanoma; HCT-15 colon; HT29 colon; SNB-75 CNS; SNB-19 CNS; PC-3 prostate; SK-MEL-5 melanoma; UACC-62 melanoma; LOX IMVI melanoma; SK-MEL-28 melanoma; U251 CNS.
Experiment in all cases: NCI-60 one-dose screen, 48 h (100 = growth as untreated, 0 = no growth, -100 = all killed)
What all share (settings): 10 µM unless noted

For `COc1cc2c(c(OC)c1O)C(=O)C(OC)C(c1ccc(O)c(O)c1)O2` (stereo not given), the growth in the assay with DU-145 prostate was 5.45% (active); with K-562 leukemia it was 6.8% (active); in the assay on MALME-3M melanoma it was 52.2%; in the assay on MDA-MB-231 breast, -8.18% (active); in the assay on RXF 393 renal, 17.1%; in the assay on SF-268 CNS it was 24.6%. The growth is -6.27% (active) in the assay with SF-295 CNS; -23% (active) with SF-539 CNS; 69.1% in the assay with UACC-257 melanoma; -3.36% (active) in the assay with M14 melanoma; 3.6% (active) with HCT-15 colon; 46.8% in the assay with HT29 colon. For the same compound, the growth with SNB-75 CNS was -8.14% (active); with SNB-19 CNS it was 21%; in the assay with PC-3 prostate, -22.3% (active); in the assay with SK-MEL-5 melanoma, -23.6% (active); in the assay with UACC-62 melanoma, 29.3%; with LOX IMVI melanoma, 12.9%. The growth with SK-MEL-28 melanoma was 56.2%.

Take `Cc1ccccc1NC(=O)c1sc2nc3c(cc2c1N)C(=O)CCC3`: the growth with DU-145 prostate is 18.3%; in the assay with K-562 leukemia, 22.1%; in the assay on MALME-3M melanoma it was 66.5%; in the assay on MDA-MB-231 breast it was 61.6%; in the assay with RXF 393 renal it was -10.4% (active); in the assay on SF-268 CNS it was 65.4%. For the same compound, the growth with SF-295 CNS was 57.2%; in the assay with SF-539 CNS, 27.6%; in the assay with UACC-257 melanoma, 61%; in the assay on M14 melanoma, 41.5%; in the assay with HCT-15 colon, 32.8%; in the assay with HT29 colon it was 21.1%. In addition, the growth with SNB-75 CNS is 13.1%; in the assay on SNB-19 CNS, 46.1%; in the assay with U251 CNS it was 49%; with SK-MEL-5 melanoma, 18.6%; in the assay with UACC-62 melanoma it was 36.9%; with LOX IMVI melanoma, 47.4%. For the same compound, in the assay on SK-MEL-28 melanoma, the growth is 52.8%.

On to `Cc1c(C(=O)CCl)c(=O)n(-c2ccccc2)n1C`, for which the growth in the assay on DU-145 prostate was 42.4%; with K-562 leukemia, 53%; with MALME-3M melanoma, 48.1%; in the assay on MDA-MB-231 breast, 97.7%; in the assay with RXF 393 renal, 38.7%; in the assay on SF-268 CNS, 84.5%. The growth was 87.3% with SF-295 CNS; 71.7% in the assay on SF-539 CNS; 52.1% with UACC-257 melanoma; 52.3% in the assay on M14 melanoma; 40% with HCT-15 colon; 36.2% in the assay with HT29 colon. The growth in the assay with SNB-75 CNS was 76.3%; in the assay with SNB-19 CNS, 94.5%; in the assay on U251 CNS, 65.8%; in the assay on SK-MEL-5 melanoma, 87.9%; in the assay on UACC-62 melanoma, 74.1%; in the assay with LOX IMVI melanoma, 62%. Also, in the assay with SK-MEL-28 melanoma, the growth was 65%.

Take `Cn1cnc([N+](=O)[O-])c1S(=O)(=O)Oc1cccc2ccccc12`: the growth is 43.1% in the assay with DU-145 prostate; 3.91% (active) in the assay with K-562 leukemia; -39.9% (active) in the assay with MALME-3M melanoma; 76.3% in the assay on MDA-MB-231 breast; 19.6% in the assay on RXF 393 renal; 83.7% in the assay with SF-268 CNS. The growth is 102% in the assay with SF-295 CNS; 52.8% with SF-539 CNS; 71% in the assay with UACC-257 melanoma; -62.9% (active) in the assay on M14 melanoma; 1.87% (active) with HCT-15 colon; 10.9% with HT29 colon. Moreover, the growth was 83.2% with SNB-75 CNS; 98.8% in the assay with SNB-19 CNS; 57.4% with PC-3 prostate; 93% in the assay on SK-MEL-5 melanoma; 80.7% in the assay on UACC-62 melanoma; -45.1% (active) with LOX IMVI melanoma.

Turning to `CCN(CC)CCCC(C)Nc1ccnc2ccc(Oc3ccccc3)cc12` (stereo not given), the growth is 88.6% in the assay on DU-145 prostate; 13.7% with K-562 leukemia; -38.6% (active) with MALME-3M melanoma; 42.5% in the assay on MDA-MB-231 breast; 24.5% with RXF 393 renal; 66.2% in the assay on SF-268 CNS. The growth is 93.7% in the assay with SF-295 CNS; -41.3% (active) in the assay on SF-539 CNS; -54.1% (active) with UACC-257 melanoma; -58% (active) in the assay with M14 melanoma; 49.6% in the assay with HCT-15 colon; 38.6% with HT29 colon. Also, the growth in the assay on SNB-75 CNS is 73.2%; in the assay with SNB-19 CNS, 89.4%; in the assay on PC-3 prostate, 84.9%; in the assay on SK-MEL-5 melanoma, -89% (active); in the assay with UACC-62 melanoma, 31.7%; with LOX IMVI melanoma it was 36.4%.

Regarding `CS(=O)(=O)c1ccc(C(=O)N/N=C/c2ccccc2O)cc1`, the growth with DU-145 prostate is 40.4%; in the assay with K-562 leukemia it was 40.5%; in the assay with MALME-3M melanoma, 63.5%; with MDA-MB-231 breast, 47.4%; in the assay on RXF 393 renal, 53%; with SF-268 CNS, 38.4%. The growth in the assay with SF-295 CNS was 38%; with SF-539 CNS it was 55.3%; in the assay with UACC-257 melanoma, 22.6%; with M14 melanoma it was 32.5%; with HCT-15 colon, 18%; in the assay with HT29 colon, 43.6%. Moreover, the growth is 77.8% with SNB-75 CNS; 45.4% in the assay on SNB-19 CNS; 54.3% with PC-3 prostate; 32.2% in the assay with SK-MEL-5 melanoma; 16.4% in the assay on UACC-62 melanoma; 21.4% in the assay on LOX IMVI melanoma. Further, the growth in the assay on SK-MEL-28 melanoma is 55.9%.

`CCn1c(Cc2ccccc2Nc2c(Cl)cccc2Cl)nnc1SCC(=O)Nc1cccc(OC)c1`: the growth with DU-145 prostate was 94%; with K-562 leukemia, 62.6%; in the assay on MALME-3M melanoma it was 94.3%; in the assay with MDA-MB-231 breast it was 61.6%; with RXF 393 renal it was 90%; in the assay with SF-268 CNS, 82.1%. Besides, the growth was 81.9% in the assay with SF-295 CNS; 105% with SF-539 CNS; 97.6% in the assay on UACC-257 melanoma; 76.4% with M14 melanoma; 78.9% in the assay on HCT-15 colon; 68.6% in the assay with HT29 colon. The growth with SNB-75 CNS is 86.2%; in the assay with SNB-19 CNS, 79.4%; in the assay with PC-3 prostate, 56.1%; with SK-MEL-5 melanoma, 91.6%; in the assay with UACC-62 melanoma, 33.6%; with LOX IMVI melanoma it was 79.9%. The growth in the assay with SK-MEL-28 melanoma was 96.4%.

For the compound `CS(=O)(=O)c1ccc(Cl)c([N+](=O)[O-])c1`, the growth in the assay with DU-145 prostate was 33.9%; with K-562 leukemia it was 1.69% (active); in the assay on MALME-3M melanoma, 132%; with MDA-MB-231 breast it was 109%; in the assay with RXF 393 renal, 113%; in the assay on SF-268 CNS it was 81.5%. Also, the growth is 102% in the assay with SF-295 CNS; 102% with SF-539 CNS; 116% with UACC-257 melanoma; 108% in the assay on M14 melanoma; 99.4% with HCT-15 colon; 94.7% in the assay on HT29 colon. Also, the growth in the assay with SNB-75 CNS was 114%; in the assay on SNB-19 CNS, 105%; in the assay with PC-3 prostate, 77.8%; in the assay with SK-MEL-5 melanoma, 106%; in the assay with UACC-62 melanoma, 112%; in the assay with LOX IMVI melanoma, 88.2%. The growth in the assay on SK-MEL-28 melanoma is 127%.
